Experimental findings from the supplement of paper PMC9135407 are described below.

The structures appear in SMILES notation. Counter-ions that a name gives are not always drawn.

This experiment deals with primary human hepatic stellate cells (donor 1). In words: ACTA2 mRNA fold change vs DMSO (normalised to PSMB2); higher = more ACTA2 expression. The conditions noted are these: 48 h. The procedure: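 Secondary qRT-PCR screen in primary human HSCs (donor 1), 384-well plates, with compounds dispensed in quadruplicate and incubated for 48 h. Cells-to-CT lysates were used for multiplexed TaqMan qPCR of ACTA2 or COL1A1 with PSMB2 as reference. Fold changes versus DMSO come from a linear model (Ct_gene ~ Ct_PSMB2 + plate + chemical). A hit is defined as COL1A1 and ACTA2 FC <0.5 (FDR <0.05) with PSMB2 between 0.2 and 2.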
As for `CC(/C=C/C(=O)NO)=C\[C@@H](C)C(=O)c1ccc(N(C)C)cc1` [Trichostatin A] (3.33333 µM), the “ACTA2 mRNA fold change” value amounted to 0.0381.

Regarding `C#CC1(O)CC[C@H]2[C@@H]3CCC4=CC(=O)CC[C@@H]4[C@H]3CC[C@@]21CC` (stereo not given in full) [Norgestrel] (21.3333 µM), the “ACTA2 mRNA fold change” value is 0.714.

With `N=C(N)SCCc1ccc(OCc2ccc([N+](=O)[O-])cc2)cc1` [KB-R7943 mesylate] (33.3333 µM), the “ACTA2 mRNA fold change” value was determined as 0.0804.

As to `CCOC(=O)C1=C(COCCN)NC(C)=C(C(=O)OC)C1c1ccccc1Cl` (stereo not given) (33.3333 µM), the “ACTA2 mRNA fold change” value came out at 0.084.

Turning to `CC(C)NCCCn1c(Sc2cc3c(cc2I)OCO3)nc2c(N)ncnc21` (33.3333 µM), the “ACTA2 mRNA fold change” value worked out at 1.26.

Take `c1ccc2c(NCCCCCCCNc3c4c(nc5ccccc35)CCCC4)c3c(nc2c1)CCCC3` [bis(7)-Tacrine] (3.33333 µM): the “ACTA2 mRNA fold change” value came out at 0.0296.

With `CC(C)(C)c1cc(NC(=O)Nc2ccc(-c3cn4c(n3)sc3cc(OCCN5CCOCC5)ccc34)cc2)no1` [Quizartinib  (AC220)] (11.1 µM), the “ACTA2 mRNA fold change” value was determined as 0.258.

Consider `CN(C)Cc1c(C(=O)NCCOc2ccc(C(=O)NO)cc2)oc2ccccc12` (33.3333 µM), for which the “ACTA2 mRNA fold change” value stood at 0.00935.

Take `Cc1[nH]c(/C=C2\C(=O)Nc3ccc(S(=O)(=O)N(C)c4cccc(Cl)c4)cc32)c(C)c1C(=O)N1CCN(C)CC1` (33.3333 µM): the “ACTA2 mRNA fold change” value worked out at 0.425.

With `Cc1ccc(NC(=O)c2ccc(CN3CCN(C)CC3)cc2)cc1Nc1nc(-c2cccnc2)cs1` [Masitinib (AB1010, Masivet)] (6.66667 µM), the “ACTA2 mRNA fold change” value came out at 0.706.
